Data on five molecules can be found in PubChem BioAssay (NCATS).

Assay [1] addresses Estrogen receptor (Homo sapiens) (UniProt P03372). Description: qHTS assay for small molecule antagonists of estrogen receptor alpha signaling (AID 588513; active = well fitted curve in the direction sought with a large enough effect in the signal ratio, with a control signal flat, not every such curve was filed as active; the % refers to the signal ratio; also: % is scaled to controls: 0 for no effect and ±100 for the full control effect). The method in brief:
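Fluorescence from CCF4 substrate after 2 h at room temperature gave reporter activity; cells had been exposed to compound and 0.5nM 17-beta-estradiol for 18 h at 37 C. Hill-equation fitting yielded IC50 and maximal response.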

Assay [2] shares this target. The assay is described as follows: qHTS assay for small molecule agonists of estrogen receptor alpha signaling (AID 588514).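 Also: 0% = vehicle only and 100% = reference agonist; nearly all actives have a fitted effect of over 70% in size.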 The method in brief: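 ER-alpha-UAS-bla GripTite HEK 293 cells in medium with 2% charcoal/dextran-treated FBS were treated with compound titrations at 37 C for 18 hrs; beta-lactamase reporter read by CCF4 fluorescence after 2 hrs at RT.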
(In general: In qHTS, concentration-response curves come from the screen itself.)

In assay [3] the target is Peroxisome proliferator-activated receptor delta (Homo sapiens) (UniProt Q03181). The assay is described as follows: qHTS assay for small molecule agonists of peroxisome proliferator-activated receptor delta signaling (AID 588534).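 Also: 0% = DMSO basal wells and 100% = positive control agonist at 10 µM.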 The method in brief:
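Cell-based beta-lactamase reporter assay run in agonist mode: cells seeded and incubated 5 hrs at 37 C, compounds added and incubated 18 hrs at 37 C. CCF4 dye fluorescence read after 2 hrs at RT; EC50 and efficacy from Hill fits.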

In assay [4] the target is Peroxisome proliferator-activated receptor gamma (Homo sapiens) (UniProt P37231). Description: qHTS assay for small molecule agonists of peroxisome proliferator-activated receptor gamma signaling (AID 588536; active = well fitted curve in the direction sought with a large enough effect in the signal ratio, with a control signal flat, not every such curve was filed as active; the % refers to the signal ratio;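 also: 0% = DMSO basal wells and 100% = rosiglitazone at 2 µM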). Put shortly:
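Ratiometric blue/green fluorescence (405 nm excitation; 460 and 530 nm emission) from CCF4-loaded HEK293 reporter cells serves as signal. Exposure to test compounds lasts 16 h at 37 C in medium containing 1% charcoal/dextran-treated serum.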

For assay [5] the target is unchanged. Description: qHTS assay for small molecule antagonists of peroxisome proliferator-activated receptor gamma signaling (AID 588537; active = well fitted inhibition curve with a large enough effect in the signal ratio, with a control signal flat, not every such curve was filed as active; the % refers to the signal ratio;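 also: reporter cells co-stimulated with 50 nM rosiglitazone agonist during compound treatment; % of control where 0% means no effect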). Put shortly:
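Step one: plate 3000 HEK293 UAS-bla cells per well in medium with 1% stripped serum and hold 6-6.5 h at 37 C. Step two: add compound and 50 nM agonist for 16 h. Step three: CCF4 loading, fluorescence read.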

Assay [6] addresses Vitamin D3 receptor (Homo sapiens) (UniProt P11473). Description: qHTS assay for small molecule antagonists of vitamin D receptor signaling (AID 588541).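 Also: receptor activated by calcitriol during compound treatment; series mostly up to about 77 µM; % is scaled to controls: 0 for no effect and ±100 for the full control effect.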 The method in brief:
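VDR-UAS-bla HEK293T cells in 2% charcoal-stripped FBS were stimulated with 1-alpha,25-dihydroxyvitamin D3 (3 nM final) plus compound for 16 h at 37 C. The beta-lactamase CCF4 readout was normalized to 50 nM agonist and DMSO, and Hill fits gave IC50.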

For assay [7] the target is unchanged. The assay is described as follows: qHTS assay for small molecule agonists of vitamin D receptor signaling (AID 588543).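 Also: 0% = DMSO basal and 100% = reference agonist control.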 The method in brief:
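Reporter cells (HEK293T, VDR-UAS-bla) were seeded in medium with 2% charcoal-stripped serum and incubated 5 h, then compounds in concentration series were added for 16 h at 37 °C. Stimulation was scaled between DMSO basal and 50 nM 1α,25-dihydroxyvitamin D3.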

A short description of assay [8]: qHTS assay for small molecule antagonists of retinoid X receptor alpha signaling (AID 588546; active = well fitted inhibition curve with a large enough effect in the signal ratio, with a control signal flat, not every such curve was filed as active; the % refers to the signal ratio;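 also: cells stimulated with 9-cis-retinoic acid as agonist; % is scaled to controls: 0 for no effect and ±100 for the full control effect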). To be noted: HEK293T RXRa-UAS-bla, beta-lactamase ratio, antagonist mode; measured here: W530 green channel, cytotoxicity proxy. The method in brief:
(§1)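 Beta-lactamase reporter inhibition, read as CCF4 fluorescence ratio (ex 405, em 460/530 nm) after 2 h at RT. HEK293T UAS-bla cells, 2500/well, were stimulated with 9-cis-RA at 500 or 100 nM final alongside test compound for 18 h at 37 C.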

Assay [9] has as its target Retinoic acid receptor RXR-alpha (Homo sapiens) (UniProt P19793). The assay is described as above. The note with it: HEK293T RXRa-UAS-bla, beta-lactamase ratio, antagonist mode. The method in brief:
as §1

The target in assay [10] is Thyroid hormone receptor beta (Homo sapiens) (UniProt P10828). The assay is described as follows: qHTS assay for small molecule antagonists of thyroid hormone receptor beta signaling (AID 588547; active = well fitted inhibition curve with a large enough effect in the signal ratio, with a control signal flat, not every such curve was filed as active; the % refers to the signal ratio;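 also: cells stimulated with 0.4 nM T3 agonist during compound exposure; series mostly up to about 77 µM; % is scaled to controls: 0 for no effect and ±100 for the full control effect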). To be noted: TR-UAS-bla HEK293, beta-lactamase ratio, antagonist mode, 18 h. Put shortly: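 TR-UAS-bla GripTite HEK293 cells in 2% charcoal/dextran FBS medium; compounds 0.59 nM to 92 uM with T3 at 0.4nM final, 18 h at 37 C. Beta-lactamase read by CCF4 fluorescence (460/530 nm); Hill fits gave IC50 and efficacy.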
Sequence of Thyroid hormone receptor beta (Homo sapiens) (P10828 whole entry, looked up): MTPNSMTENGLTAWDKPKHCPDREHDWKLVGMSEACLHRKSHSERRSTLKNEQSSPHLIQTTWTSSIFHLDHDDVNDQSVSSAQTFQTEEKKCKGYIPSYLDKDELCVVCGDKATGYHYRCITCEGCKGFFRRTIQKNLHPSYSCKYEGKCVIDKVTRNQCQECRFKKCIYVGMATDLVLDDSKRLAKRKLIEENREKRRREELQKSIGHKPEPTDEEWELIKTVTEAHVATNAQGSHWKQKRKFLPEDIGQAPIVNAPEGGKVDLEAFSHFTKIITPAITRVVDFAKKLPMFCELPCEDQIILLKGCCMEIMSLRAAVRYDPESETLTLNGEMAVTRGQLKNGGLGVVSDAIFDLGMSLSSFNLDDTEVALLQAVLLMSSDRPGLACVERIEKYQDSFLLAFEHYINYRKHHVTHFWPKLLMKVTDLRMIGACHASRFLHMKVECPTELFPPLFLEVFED

A short description of assay [11]: qHTS assay for small molecule activators of the p53 signaling pathway (AID 651743; active = well fitted activation curve with a large enough effect in the signal ratio, not every such curve was filed as active; the % refers to the signal ratio; also: series mostly up to about 92 µM; % of control where 0% means no effect). The note with it: HCT-116 p53RE-bla, beta-lactamase FRET ratio, 16 h; activation: stronger effect = higher value. The method in brief: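 HCT-116 p53RE-bla, 4,000 cells/well; 5 h settle; cpd/DMSO 16 h, 37 C; LiveBLAzer B/G 2 h RT; fluorescence intensity.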
Assay [12] deals with Peroxisome proliferator-activated receptor alpha (Homo sapiens) (UniProt Q07869). Description: qHTS assay for small molecule agonists of the peroxisome proliferator-activated receptor alpha (PPARalpha) signaling pathway (AID 651778; active = well fitted curve in the direction sought with a large enough effect; an effect the other way counts as inactive or inconclusive; also: % of control where 0% means no effect). To be noted: PathHunter PPARalpha complementation, chemiluminescence, 6 h; max response: stronger effect = higher value. The method in brief: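 Enzyme-fragment complementation assay in which ligand-bound PPARalpha translocates and forms an active enzyme that generates chemiluminescence. Cells were plated overnight, exposed to compound for 6 hr at 37 C, and then given detection reagent for 60 min at room temperature.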
Sequence of Peroxisome proliferator-activated receptor alpha (Homo sapiens) (Q07869 whole entry, looked up, the tested form may be a part): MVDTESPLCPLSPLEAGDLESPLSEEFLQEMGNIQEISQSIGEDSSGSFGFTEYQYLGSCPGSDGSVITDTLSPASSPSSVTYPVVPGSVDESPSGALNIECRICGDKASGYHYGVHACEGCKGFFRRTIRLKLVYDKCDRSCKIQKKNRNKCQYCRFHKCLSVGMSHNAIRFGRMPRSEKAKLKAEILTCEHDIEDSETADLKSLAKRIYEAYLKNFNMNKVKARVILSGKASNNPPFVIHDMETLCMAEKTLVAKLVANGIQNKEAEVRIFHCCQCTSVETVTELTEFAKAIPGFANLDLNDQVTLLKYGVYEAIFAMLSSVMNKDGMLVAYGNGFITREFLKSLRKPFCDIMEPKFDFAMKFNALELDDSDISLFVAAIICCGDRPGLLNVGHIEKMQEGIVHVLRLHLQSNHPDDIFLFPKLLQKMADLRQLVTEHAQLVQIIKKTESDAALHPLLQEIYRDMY

Assay [13] in a line: qHTS assay for small molecule agonists of the antioxidant response element (ARE) signaling pathway measured by Nrf2-dependant transcriptional activity (AID 720636; active = well fitted curve in the direction sought with a large enough effect in the repeat runs; an effect the other way counts as inactive or inconclusive; also: % of control where 0% means no effect). Put shortly:
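Nrf2-dependent transcription read as ONE-Glo luciferase signal from ARE-luc HepG2 reporter cells after 16 hr compound treatment at 37 C, 5% CO2, in assay medium with 1% dialyzed FBS.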

Assay [14] in a line: qHTS assay for small molecule agonists of the antioxidant response element (ARE) signaling pathway measured by Nrf2-dependant transcriptional activity - cell viability counter screen (AID 720653; active = well fitted curve in the direction sought with a large enough effect in the repeat runs; an effect the other way counts as inactive or inconclusive; also: % is scaled to controls: 0 for no effect and ±100 for the full control effect). To be noted: ARE-bla HepG2 viability, CellTiter-Glo ATP luminescence, 16 h; max response: stronger effect = lower value. The method in brief: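 ARE-bla HepG2 cells treated with compounds for 16 h at 37C; this counter screen measures viability as intracellular ATP by CellTiter-Glo luminescence after 30 min at room temperature.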

Assay [15] can be described thus: qHTS assay for cell viability of HEK293 cells (AID 743288; active = well fitted curve in the direction sought with a large enough effect; an effect the other way counts as inactive or inconclusive; also: % is scaled to controls: 0 for no effect and ±100 for the full control effect; nearly all actives have a fitted effect of over 50% in size). The note with it: ATP luminescence (CellTiter-Glo), 18 h; max response: stronger effect = lower value. Put shortly: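 HEK293 parental, 2,000 cells/well; ≥5 h pre-incubation 37 C; pintool compound addition; 18 h, 37 C; CellTiter-Glo 30 min RT; luminescence read.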
Assay [16] is described as follows: qHTS assay for cell viability of the p53RE-bla HCT-116 cell line (AID 743292; active = well fitted curve in the direction sought with a large enough effect; an effect the other way counts as inactive or inconclusive; also: % is scaled to controls: 0 for no effect and ±100 for the full control effect; nearly all actives have a fitted effect of over 55% in size). The method in brief: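 ATP-based luminescent viability (CellTiter-Glo, 30 min RT) after 16 h compound treatment at 37 C of p53RE-bla HCT-116 cells, seeded at 4,000 cells/well and rested 5 h before dosing.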
In assay [17] the target is Nuclear receptor subfamily 1 group I member 2 (Rattus norvegicus) (UniProt Q9R1A7). Description: qHTS assay for small molecule activators of the rat pregnane X receptor (rPXR) signaling pathway (AID 651751; call rule not given here; also: 0% is about no effect). The note with it: rPXR reporter cells, luciferase (One-Glo), 24 h.
Sequence of Nuclear receptor subfamily 1 group I member 2 (Rattus norvegicus) (Q9R1A7 whole entry, looked up): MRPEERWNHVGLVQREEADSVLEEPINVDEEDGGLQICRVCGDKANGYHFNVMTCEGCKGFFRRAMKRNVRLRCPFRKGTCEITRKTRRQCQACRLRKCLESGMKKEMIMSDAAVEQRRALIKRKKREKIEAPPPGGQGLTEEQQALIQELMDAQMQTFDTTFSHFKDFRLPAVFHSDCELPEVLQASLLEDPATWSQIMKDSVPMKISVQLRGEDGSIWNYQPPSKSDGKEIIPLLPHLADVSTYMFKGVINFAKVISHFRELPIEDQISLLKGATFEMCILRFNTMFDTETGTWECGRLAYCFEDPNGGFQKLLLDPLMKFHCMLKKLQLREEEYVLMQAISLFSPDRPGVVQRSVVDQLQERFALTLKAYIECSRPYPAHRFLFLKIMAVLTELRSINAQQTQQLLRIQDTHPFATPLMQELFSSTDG
Assay [18] deals with Retinoic acid receptor RXR-alpha (Homo sapiens) (UniProt P19793). The assay is described as follows: qHTS assay for small molecule agonists of retinoid X receptor alpha signaling (AID 588544).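 Also: 0% = DMSO basal wells and 100% = reference agonist.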
Sequence of Retinoic acid receptor RXR-alpha (Homo sapiens) (P19793 whole entry, looked up): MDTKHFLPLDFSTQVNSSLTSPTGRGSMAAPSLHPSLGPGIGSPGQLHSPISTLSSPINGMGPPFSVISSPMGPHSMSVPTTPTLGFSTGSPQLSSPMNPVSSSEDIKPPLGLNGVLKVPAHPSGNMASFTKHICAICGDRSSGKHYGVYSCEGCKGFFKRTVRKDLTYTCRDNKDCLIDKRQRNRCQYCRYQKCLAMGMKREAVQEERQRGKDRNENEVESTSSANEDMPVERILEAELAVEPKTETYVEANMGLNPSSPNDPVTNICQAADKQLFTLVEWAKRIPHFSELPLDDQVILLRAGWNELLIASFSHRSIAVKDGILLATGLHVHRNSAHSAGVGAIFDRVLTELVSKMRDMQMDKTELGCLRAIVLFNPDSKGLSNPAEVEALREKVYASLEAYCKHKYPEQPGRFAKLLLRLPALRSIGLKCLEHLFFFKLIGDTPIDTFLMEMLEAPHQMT
Assay [19] concerns the target Thyroid hormone receptor beta (Homo sapiens) (UniProt P10828). Description: qHTS assay for small molecule agonists of thyroid hormone receptor beta signaling (AID 588545).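 Also: 0% = DMSO only and 100% = 10 nM T3.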 The method in brief: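 Stimulation of a TR-driven beta-lactamase reporter was quantified in GripTite HEK 293 cells. Compound series ran for 18 hrs; curves were normalized to T3 and DMSO controls and fitted to yield EC50.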

A short description of assay [20]: qHTS assay for environmental chemicals that activate the Aryl hydrocarbon Receptor (AhR) signaling pathway (AID 651777; active = well fitted curve in the direction sought with a large enough effect; an effect the other way counts as inactive or inconclusive; also: % of control where 0% means no effect; nearly all actives have a fitted effect of over 15% in size). To be noted: 1A2-DRE human hepatoma cells, luciferase, 24 h; activation: stronger effect = higher value. The method in brief:
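Luminescence (One-Glo, 30 min, room temperature) reports AhR-driven luciferase in stably transfected human hepatoma cells bearing DRE and CYP1A2 promoter. Cells (1,200/well) were treated with compound for 24 hr at 37 C in qHTS format.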

“And” between values parts separate entries of the source, which are not always exact repeats. Equal entries are not always repeated. Results filed as inconclusive are left out. The source made the active and inactive calls. Unless noted, calls follow the shape of the full dose curve.

Sequence of Peroxisome proliferator-activated receptor delta (Homo sapiens) (Q03181 whole entry, looked up): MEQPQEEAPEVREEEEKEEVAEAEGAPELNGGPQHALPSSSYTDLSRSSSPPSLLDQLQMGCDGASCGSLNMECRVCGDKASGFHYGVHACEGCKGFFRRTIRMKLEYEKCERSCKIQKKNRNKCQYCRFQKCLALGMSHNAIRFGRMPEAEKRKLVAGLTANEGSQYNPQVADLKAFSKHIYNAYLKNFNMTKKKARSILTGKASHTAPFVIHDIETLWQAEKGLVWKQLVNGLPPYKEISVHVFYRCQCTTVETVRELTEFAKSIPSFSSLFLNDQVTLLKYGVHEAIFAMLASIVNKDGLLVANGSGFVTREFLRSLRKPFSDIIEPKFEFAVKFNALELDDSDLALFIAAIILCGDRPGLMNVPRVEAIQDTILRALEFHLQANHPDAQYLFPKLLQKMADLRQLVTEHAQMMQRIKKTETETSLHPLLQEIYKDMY
Sequence of Estrogen receptor (Homo sapiens) (P03372 whole entry, looked up): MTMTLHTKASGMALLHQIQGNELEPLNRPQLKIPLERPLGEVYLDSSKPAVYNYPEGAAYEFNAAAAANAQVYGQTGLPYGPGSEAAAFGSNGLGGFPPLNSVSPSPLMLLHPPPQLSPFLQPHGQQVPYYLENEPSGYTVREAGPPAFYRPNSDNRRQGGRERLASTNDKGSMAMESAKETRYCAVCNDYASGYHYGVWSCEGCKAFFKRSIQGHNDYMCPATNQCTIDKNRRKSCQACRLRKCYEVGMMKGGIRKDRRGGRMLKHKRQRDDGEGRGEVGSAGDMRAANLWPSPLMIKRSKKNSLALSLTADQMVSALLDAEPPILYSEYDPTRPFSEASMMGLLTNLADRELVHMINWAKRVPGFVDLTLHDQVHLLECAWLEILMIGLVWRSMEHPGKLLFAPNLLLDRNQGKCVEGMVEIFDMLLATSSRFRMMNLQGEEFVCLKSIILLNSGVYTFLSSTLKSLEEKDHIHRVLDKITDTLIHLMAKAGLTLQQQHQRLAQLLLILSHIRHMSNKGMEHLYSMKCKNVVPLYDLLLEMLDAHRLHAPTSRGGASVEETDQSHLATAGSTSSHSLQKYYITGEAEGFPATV
Sequence of Vitamin D3 receptor (Homo sapiens) (P11473 whole entry, looked up): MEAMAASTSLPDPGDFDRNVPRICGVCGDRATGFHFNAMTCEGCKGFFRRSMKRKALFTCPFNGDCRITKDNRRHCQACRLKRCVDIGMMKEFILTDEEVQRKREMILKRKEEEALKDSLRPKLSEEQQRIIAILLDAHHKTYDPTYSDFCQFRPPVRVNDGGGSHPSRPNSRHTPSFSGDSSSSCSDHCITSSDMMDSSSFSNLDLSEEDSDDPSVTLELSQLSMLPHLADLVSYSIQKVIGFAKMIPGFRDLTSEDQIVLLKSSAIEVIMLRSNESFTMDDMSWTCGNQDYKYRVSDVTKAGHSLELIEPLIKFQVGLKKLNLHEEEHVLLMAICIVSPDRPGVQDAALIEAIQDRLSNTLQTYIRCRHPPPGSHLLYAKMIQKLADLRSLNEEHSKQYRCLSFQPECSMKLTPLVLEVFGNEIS
Sequence of Peroxisome proliferator-activated receptor gamma (Homo sapiens) (P37231 whole entry, looked up): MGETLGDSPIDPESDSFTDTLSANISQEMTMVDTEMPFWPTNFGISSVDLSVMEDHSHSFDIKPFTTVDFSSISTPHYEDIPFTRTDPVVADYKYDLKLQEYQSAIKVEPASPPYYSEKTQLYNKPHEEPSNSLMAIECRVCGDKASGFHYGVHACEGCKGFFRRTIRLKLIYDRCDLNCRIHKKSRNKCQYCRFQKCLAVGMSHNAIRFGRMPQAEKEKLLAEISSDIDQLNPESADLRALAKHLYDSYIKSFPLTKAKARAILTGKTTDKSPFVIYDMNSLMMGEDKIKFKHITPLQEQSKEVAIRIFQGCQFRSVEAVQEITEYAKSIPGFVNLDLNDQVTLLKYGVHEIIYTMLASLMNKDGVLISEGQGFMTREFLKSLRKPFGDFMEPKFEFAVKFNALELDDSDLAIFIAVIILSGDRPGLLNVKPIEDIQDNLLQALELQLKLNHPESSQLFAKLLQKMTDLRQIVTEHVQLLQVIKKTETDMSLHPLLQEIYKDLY

Take `C=CC(=O)NCO`: the Potency result in [1], in [2], in assay [4], in assay [5], in assay [6] and in [13] was “inactive” in each case. In addition, the Potency result in assay [16] is “inactive”. In addition, the molecule was classed as inactive in [3] and in [7]. In addition, the max response in assay [8] was -9.77% and -7.1%; in assay [9], 4.89% (inactive) and 0.243% (inactive); in assay [12], -1.6% (inactive) and -1.01% (inactive); in assay [14], -3.08% (inactive) and -9.83% (inactive); in [15] it was -8.84% (inactive) and -5.85% (inactive); in assay [17] it was 3.28% (inactive) and -7.26% (inactive). The activity change % (negative = inhibition) in assay [10] is 0.0569% (inactive). Besides, the activation in assay [11] is 0.261% (inactive) and -0.511% (inactive).

For the molecule `CCOP(=O)(OCC)SCSC(C)(C)C`, the Potency entry in assay [1], in assay [2], in assay [4], in [6], in [18] and in assay [19] was “inactive” in each case. Also, the Potency entry in assay [13] and in [16] was “inactive” throughout. For the same molecule, the call in assay [3] and in assay [7] was inactive. The max response in assay [8] is -15.4%; in assay [9] it was -1.69% (inactive); in assay [12], 0.241% (inactive); in [14] it was 4.97% (inactive); in assay [17] it was 1.41% (inactive). For the same molecule, the activity change % (negative = inhibition) in [10] was -1.18% (inactive). Further, the activation was -4.41% (inactive) in [11] and -0.964% (inactive) in [20].

For the molecule `CCCCN(CC)C(=O)SCCC`, the Potency entry in [1], in assay [2], in assay [4], in assay [5], in assay [6] and in assay [18] was “inactive” in each case. In addition, the Potency result in assay [19], in [13] and in assay [16] was “inactive” each time. Further, the outcome in assay [3] and in assay [7] was inactive. Moreover, the max response in [8] was -6.82%; in [9] it was 3.02% (inactive); in assay [12] it was 0.725% (inactive); in assay [14], -4.49% (inactive); in assay [15], -1.81% (inactive); in [17], 4.32% (inactive). For the same molecule, the activity change % (negative = inhibition) in assay [10] was 1.78% (inactive). Further, the activation is 2.73% (inactive) in assay [11] and 0.496% (inactive) in assay [20].

For the molecule `C/C(=N\C(N)=O)N(C)Cc1ccc(Cl)nc1`, the Potency entry in assay [1], in assay [2], in assay [4], in assay [5], in assay [6] and in assay [18] was “inactive” throughout. The Potency result in [19], in [13] and in assay [16] was “inactive” in each case. Besides, the molecule was called inactive in assay [3] and in assay [7]. The max response was -9.48% in [8]; -3.51% (inactive) in assay [9]; -7.18% (inactive) in [14]; 0.858% (inactive) in assay [15]; 2.68% (inactive) in assay [17]. For the same molecule, the activity change % (negative = inhibition) in [10] is -10.7% (inactive). Further, the activation in assay [11] is -4.92% (inactive); in assay [20] it was -0.747% (inactive).

In the case of `CCOP(=O)(OCC)SCSCC`, the Potency result in assay [1], in assay [2], in assay [4], in [5], in [6] and in assay [18] was “inactive” each time. Further, the Potency entry in assay [19], in assay [13] and in [16] was “inactive” in each case. In addition, the result in [3] and in assay [7] was inactive. In addition, the max response in assay [8] was -15.2%; in assay [9] it was -5.71% (inactive); in assay [12], -4.89% (inactive); in assay [14], 2.19% (inactive); in assay [15], -3.03% (inactive); in assay [17], -5.9% (inactive). The activity change % (negative = inhibition) in assay [10] is 4.37% (inactive). Besides, the activation in assay [11] was 4.72% (inactive); in assay [20], 0.0868% (inactive).
